A selection: hits, their analogues and other compounds. The true share with any hit is near 21%.
DT40 TDP1 no CPT = qHTS for Inhibitors of human tyrosyl-DNA phosphodiesterase 1 (TDP1): qHTS in cells in absence of CPT; DT40 Tdp1-/- hTDP1 cells, no CPT, ATP luminescence, 48 h; Potency, µM (series often up to 46.2 µM), most hits filed as inhibitors; 420,000 tested, 15% active; AID 686978, 2013; note: nearly all actives have a fitted effect of over 55% in size
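A cellular qHTS used chicken DT40 cells lacking endogenous Tdp1 but carrying stably transfected human TDP1. Compounds were applied without camptothecin, and cell growth kinetics were judged by ATP-dependent luminescence after ≥48 hr.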
TDP1 cell CPT = DT40-hTDP1 cell growth loss with CPT; Potency, µM (highest dose often 46.2 µM), actives largely listed as inhibitors; chicken DT40 Tdp1-/-;hTDP1 cells + 20 nM CPT, ATP luminescence, 48 h; 420,000 tested, 12% active; note: nearly all actives have a fitted effect of over 55% in size
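Cell growth measured by CellTiter-Glo luminescence after a minimum 48 h, 37 C compound exposure with 20 nM CPT in Tdp1-knockout DT40 cells stably expressing hTDP1, seeded 400/well; qHTS titration format.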
IL1B secr inh = inhibitors of inflammasome signaling (IL-1 beta secretion). THP-1 LPS/ATP IL-1B secretion, AlphaLISA, 16 h; hits give low values. activity change, % at 57.5 µM. 360,000 tested, 4.7% active; in the data active = activity change below about -50%; inconclusive = mostly about -30% to -49%
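THP-1 cells pretreated 1 hr with compounds (up to 57.5 uM final), then stimulated with LPS (250 ng/mL final) plus ATP (1.25 mM final); secreted IL-1B measured by AlphaLISA after 16 hr, decreased signal indicating inhibition.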
D3 antag = blocks the human D3 dopamine receptor | P35462 | D3R cells, DiscoveRx beta-arrestin luminescence, antagonist mode; hits give low values | max response, negative = inhibition, % | 360,000 tested, 2.5% active; in the data active = max response below about -50%; inconclusive = no clear call, values can overlap the other calls
Target sequence (P35462 whole entry, looked up): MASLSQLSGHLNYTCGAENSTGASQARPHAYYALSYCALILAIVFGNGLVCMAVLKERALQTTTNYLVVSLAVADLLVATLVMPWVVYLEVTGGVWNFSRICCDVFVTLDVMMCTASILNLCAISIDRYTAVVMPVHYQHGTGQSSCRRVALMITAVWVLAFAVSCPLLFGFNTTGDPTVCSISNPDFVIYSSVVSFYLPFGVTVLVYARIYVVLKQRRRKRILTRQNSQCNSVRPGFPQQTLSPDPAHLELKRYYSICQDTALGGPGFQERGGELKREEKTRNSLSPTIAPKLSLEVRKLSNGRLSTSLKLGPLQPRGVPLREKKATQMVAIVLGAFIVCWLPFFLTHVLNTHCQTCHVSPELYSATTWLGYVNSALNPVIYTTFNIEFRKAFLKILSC
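Cells expressing the human receptor were seeded at 1500 cells/well, incubated overnight at 37 degrees C in 5% CO2, then exposed to library compounds with dopamine controls for 90 minutes at 37 degrees C before luminescent detection.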
ClpP mod = qHTS Assay for Activators of ClpP; ATP-dependent Clp protease proteolytic subunit (Bacillus subtilis (strain 168)), P80244; purified B. subtilis ClpP, FRET peptide cleavage, 20 min; Potency, µM (highest dose often 57.5 µM); 340,000 tested, 1.9% active; active = well fitted falling curve with a large enough effect; inconclusive = small, poorly fitted or top-dose-only effect; inactive = no such curve, though single readings can be large or run the other way; note: the source files actives as falling curves though it sought activators and does not explain the sign; nearly all actives have a fitted effect of over 65% in size
Target sequence (P80244 whole entry, looked up): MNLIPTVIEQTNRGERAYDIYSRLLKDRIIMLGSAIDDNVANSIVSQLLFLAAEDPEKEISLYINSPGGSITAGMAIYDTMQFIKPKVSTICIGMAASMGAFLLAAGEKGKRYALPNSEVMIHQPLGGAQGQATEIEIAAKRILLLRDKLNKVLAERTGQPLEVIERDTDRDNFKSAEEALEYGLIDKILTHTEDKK
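FRET quenching reversal measured ClpP activation: 10 microg/mL B. subtilis ClpP at pH 8 with the FRET-FV decapeptide, read at 430 nm after 320 nm excitation. The 20-min minus 0-min signal was scaled between DMSO/no-enzyme wells and ADEP (5.8 microM final).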
DRD3 agonist = D3 dopamine receptor (human) agonism. P35462. D3R DiscoveRx beta-arrestin cells, luminescence, 90 min. max activation, %. 410,000 tested, 0.58% active; in the data active = max activation above about 30%
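Agonist-mode cell screen: cells plated at 1500/well and incubated overnight at 37 °C, then exposed to library compounds for 90 min at 37 °C. Detection reagent was added for 30–60 min at room temperature, and luminescence was read.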
Numbers stand for hits; . = inactive; ? = inconclusive; / = not tested or not shown; [ ] = another dose, or the depositor's remark. Unless noted, calls come from the whole dose curve; as a rule, active = well fitted inhibition curve with a large enough effect; inconclusive = small, poorly fitted or top-dose-only effect; inactive = flat fitted curve, though single readings scatter.

SMILES	DT40 TDP1 no CPT	TDP1 cell CPT	IL1B secr inh	D3 antag	ClpP mod	DRD3 agonist
COc1ccc(OC)c(/C=N/NC(=O)c2ccc(=O)[nH]n2)c1	.	.	.	.	.	.
CC(C)C1/C(=N/O)CC(c2ccccc2)NC1c1ccccc1 (stereo not given)	21µM	16µM	.	.	/	.
COc1cccc2cc(C(=O)NCCc3c(C)[nH]c4ccc(F)cc34)c(=O)oc12	/	/	/	/	.	.
COc1ccc(NS(=O)(=O)c2cccc(C(=O)N3CCN(Cc4ccc5c(c4)OCO5)CC3)c2)cc1	?	26µM	.	.	.	.
C=CCOC(=O)C1=C[C@@H](c2ccccc2)[C@H](CCCO)[C@@H](OCC)O1	?	14.6µM	.	.	.	.
Cc1c(C(=O)N2CCOCC2)oc2c1-c1nn(CC(=O)NCc3cccc(F)c3)cc1CC2	?	?	/	/	.	.
COc1ccccc1C(=O)Oc1ccccc1C(=O)Nc1ccccc1	?	?	.	.	.	.
CN(c1ccccc1)S(=O)(=O)c1ccc(Cl)c(C(=O)NCc2ccccc2CN2CCCC2)c1	23.1µM	?	?	.	.	.
COc1ccc(NC(=O)Cn2c(=O)oc3cc(S(=O)(=O)NC(C)C)ccc32)cc1OC	?	.	/	/	.	.
O=C(c1ccc(Cl)c(S(=O)(=O)N2CCCC2)c1)N1CCN(c2ccccc2F)CC1	16µM	?	.	.	/	.
COc1ccccc1Nc1nc(-c2cccc([N+](=O)[O-])c2)nc2ccccc12	18µM	23µM	.	.	.	.
CN(C)c1ncc(C2=C(Cl)C(=O)C(N3CCCC3)=C(Cl)C2=O)s1	1.2µM	0.92µM	-104	?	.	.
Cc1c(N=Cc2c(O)n(C)c(=O)c3ccccc23)c(=O)n(-c2ccccc2)n1C	?	?	.	.	.	32.8
Cc1nn(-c2ccc(F)cc2)c(C)c1CN1CCN(CCC(C)C)C(CCO)C1 (stereo not given)	.	.	.	.	/	.
O=C(c1ccoc1)N1CCN(c2cc(-c3cccc(F)c3)nc3cc(-c4cccc(Cl)c4)nn23)CC1	4.6µM	7.3µM	.	.	.	.
CN(C)S(=O)(=O)c1ccc2c(c1)N(CC(=O)N1CCN(c3ccccc3F)CC1)CCS2	/	/	/	/	.	.
Cc1ccc(CNC(=S)NC2CCCCC2)cc1	?	?	.	.	.	.
Cc1cc2c(OCC(O)CNCc3ccco3)cccc2[nH]1 (stereo not given)	.	.	.	?	.	.
CCCCCCSc1cccc(-c2nc3cc(C)ccn3c2NC2CCCCC2)c1	16µM	21µM	-74	.	.	.
CC(C)NS(=O)(=O)c1ccc(OCC(=O)Nc2ccc(F)cc2)cc1	?	?	.	.	/	.
COc1ccc(-c2noc(N3CCC(C(=O)N(C)c4ccccc4C)CC3)n2)cc1	?	?	.	.	.	.
CCOc1ccc(/C=N/NC(=O)Cc2cccs2)cc1	.	.	/	.	/	.
Cc1cccc(/C=N/c2sc3c(c2C#N)CCN(Cc2ccccc2)C3)c1O	?	.	.	?	.	.
CCOc1ccc(OCCOCCN2CCc3ccccc3C2)cc1	.	.	.	-58	.	.
COC(=O)CNC(=O)COC(=O)c1cc(Cl)cc(Cl)c1N	.	.	.	.	2.8µM	.
SMILES	DT40 TDP1 no CPT	TDP1 cell CPT	IL1B secr inh	D3 antag	ClpP mod	DRD3 agonist
Cc1cc(C)c(C(=O)CSc2nc(C)cc(C)c2C(N)=O)c(C)c1	.	.	.	.	.	.
COc1cc(C=O)ccc1Oc1nc(Nc2ccc(F)cc2F)nc(N2CCOCC2)n1	?	?	-56	.	/	.
COc1ccc(CCn2c(=N)c(C(=O)NC3CCCC3)cc3c(=O)n4ccccc4nc32)cc1	3.3µM	4.1µM	-83	.	.	.
CCn1c(CN2CCCCC2)nc2cc(NC(=O)c3cccc([N+](=O)[O-])c3)ccc21	23µM	18µM	/	/	.	.
COc1ccc(Nc2nc(-c3cccs3)nc3ccccc23)c(OC)c1	13µM	16µM	.	.	.	.
CCCCNc1c(-c2ccc(-c3ccc(OC)cc3)c(OC)c2)nc2ccccn12	13µM	18µM	-75	.	.	102
CC(NC(=O)CSc1n[nH]c(-c2ccccc2Cl)n1)c1nc2ccccc2n1C (stereo not given)	.	.	/	/	.	.
O=C(c1cc2nc(-c3ccc(Cl)cc3)cc(C(F)(F)F)n2n1)N1CCOCC1	.	?	.	.	.	.
CCOC(=O)c1c(C(F)(F)F)cc(-c2ccc(F)cc2)nc1C	.	.	.	.	.	.
COc1ccc([C@H]2CC(=O)C=C(c3ccc(-c4ccccc4)c(F)c3)C2)cc1	.	.	.	.	.	.
Nc1nonc1-n1nnc(C(=O)N/N=C/c2cc(Br)ccc2O)c1CNc1ccccc1	8.2µM	8.2µM	.	.	/	.
CC(C)=CNNC(=O)c1ccc(O)cc1	.	.	/	/	.	/
CCOc1cc(N2CCOCC2)c(OCC)cc1NC(=O)c1ccccc1N1CCCC1=O	?	?	.	.	.	.
O=C(C[C@@H]1C/C=C\CCC(=O)O[C@H](c2ccccc2)CNC1=O)N[C@H](CO)Cc1ccccc1	.	.	.	?	.	.
CCCNC(C)(C)COC(=O)c1ccccc1	.	.	.	?	.	.
CCc1nc2ccccc2n1CCCCOc1ccc(C)cc1	8.2µM	?	/	/	.	.
CN(C(=O)c1ccc(NC(=O)Cc2ccc(NC(=O)C3CCN(C(=O)C4CCCCC4)CC3)cc2)cc1)C1CC1	?	?	-61	.	.	.
COC(=O)C1=C(C)N(Cc2ccccc2)C(=NCc2ccccc2)N[C@H]1c1cccc(F)c1	8.2µM	16µM	.	.	.	.
Cc1ccc(F)c([C@H]2[C@@H]3C=CCC[C@@]3(C)C(=O)N2Cc2ccccc2)c1	?	?	.	.	.	.
COC(=O)c1cccc(C(=O)NCc2nc(-c3ccccc3NC(C)=O)oc2C)c1	.	.[9.04 µM]	/	/	/	/
COc1ccccc1N1CCN(C(=O)C(CC(C)C)NC(=O)C2CCCCC2)CC1 (stereo not given)	?	?	.	.	.	.
Cc1ccc(O)c(C(=O)c2cnn(-c3ccccc3)c2)c1	12µM	7.3µM	.	.	?	.
